Bioassay records (PubChem BioAssay)
697 NFkB inh: inhibitors of the PMA/ionomycin-induced NF-kB reporter in 697 B cells. 697 B-cell NF-kB luciferase reporter, 16 h. inhibition, % at 4 µM. 330,000 tested, 0.33% active; in the data active = inhibition above about 35%
Mdm2 MdmX PPI: human Mdm2/MdmX binding inhibition; SaOS-2 split-luciferase Mdm2/MdmX complementation, luminescence; inhibition, % at 8 µM; 330,000 tested, 3% active;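 active = inhibition of at least 50% at 8 µM in the primary screen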
Target sequence (O15151 whole entry, looked up): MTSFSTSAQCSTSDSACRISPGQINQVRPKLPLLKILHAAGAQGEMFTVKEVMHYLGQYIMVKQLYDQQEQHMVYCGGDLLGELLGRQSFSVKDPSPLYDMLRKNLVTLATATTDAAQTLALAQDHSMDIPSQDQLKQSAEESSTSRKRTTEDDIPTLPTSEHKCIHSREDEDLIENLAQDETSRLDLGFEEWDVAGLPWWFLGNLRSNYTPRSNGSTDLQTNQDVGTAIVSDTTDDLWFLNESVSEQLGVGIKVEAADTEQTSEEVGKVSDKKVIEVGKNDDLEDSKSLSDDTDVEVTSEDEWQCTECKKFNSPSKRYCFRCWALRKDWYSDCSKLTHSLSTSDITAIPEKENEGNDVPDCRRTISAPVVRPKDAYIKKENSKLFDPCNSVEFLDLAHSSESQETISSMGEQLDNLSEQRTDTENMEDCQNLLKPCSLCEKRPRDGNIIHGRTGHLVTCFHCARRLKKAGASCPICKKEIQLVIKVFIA
Target sequence (Q00987 whole entry, looked up): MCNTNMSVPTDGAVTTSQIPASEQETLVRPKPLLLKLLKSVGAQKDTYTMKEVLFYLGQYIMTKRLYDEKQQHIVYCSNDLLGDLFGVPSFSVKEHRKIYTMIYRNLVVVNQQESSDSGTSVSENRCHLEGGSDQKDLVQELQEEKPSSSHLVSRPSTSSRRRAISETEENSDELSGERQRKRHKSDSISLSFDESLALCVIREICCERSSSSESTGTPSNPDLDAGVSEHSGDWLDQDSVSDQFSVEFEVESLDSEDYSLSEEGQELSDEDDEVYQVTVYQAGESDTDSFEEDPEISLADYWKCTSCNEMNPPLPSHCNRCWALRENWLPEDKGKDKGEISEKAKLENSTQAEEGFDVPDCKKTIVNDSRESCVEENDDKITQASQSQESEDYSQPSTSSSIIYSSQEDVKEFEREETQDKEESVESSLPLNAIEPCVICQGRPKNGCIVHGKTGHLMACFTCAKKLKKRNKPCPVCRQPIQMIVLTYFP
aSyn 5UTR inh: MLPCN primary screen, SNCA 5' untranslated region. inhibition, % (tested at 7.5 µM). 300,000 tested, 0.82% active. alpha-synuclein 5'UTR reporter, inhibitor activity; in the data active = inhibition above about 60%; inconclusive = no clear call, values can overlap the other calls;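 also: H4 neuroglioblastoma cells stably carrying SNCA 5'UTR luciferase fusion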
KLF5 inh: inhibitors of KLF5 expression; DLD-1 KLF5 promoter-luciferase reporter, luminescence; inhibition, % at 5 µM; 290,000 tested, 0.23% active; AID 1700;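 active = inhibition above a per-plate limit of that plate's mean compound inhibition plus 3 SD, cut at about 60% in these data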;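 also: higher means less KLF5 promoter-driven luciferase light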
Gli-Sufu block: antagonists of Gli-Sufu signaling; Sufu-KO-LIGHT fibroblasts, Gli luciferase reporter luminescence; inhibition, % at 5 µM; 340,000 tested, 0.74% active; AID 588413;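 active = inhibition above about 55%, limit read from the data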
Jurkat NFkB inh: inhibitors of the PMA/ionomycin-induced NF-kB reporter in Jurkat cells | PMA/ionomycin-induced NF-kB luciferase reporter, luminescence | inhibition, % at 4 µM | 330,000 tested, 0.53% active; in the data active = inhibition above about 50%
Mdm2-MdmX conf: human Mdm2/MdmX binding inhibition, confirmed; shares compounds with Mdm2 MdmX PPI; luminescent assay; inhibition, % at 8 µM; 10,000 tested, 55% active; AID 489028; in the data active = inhibition above about 40%
FLuc counter: counter-screen for Mdm2/MdmX inhibitors: full-length luciferase; SaOS-2 full-length luciferase counterscreen, luminescence; 6,200 tested, 77% active; AID 504607; shares compounds with Mdm2 MdmX PPI; inhibition, % at 8 µM;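 active = mean inhibition at 8 µM reaching about 37%, which flags the compound as non-specific, limit read from the data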;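 also: p53-null SaOS-2 cells with luciferase driven by a doxycycline-inducible promoter; compound on cells about two nights before reading with doxycycline added after day one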
Each line names hits and unclear results; the compound was inactive in the other large screens (follow-up assays come after a bar, where shown). Sampled rows, rich in hits. Any-hit rate of the full collection: about 4.1%.

Cc1cccc(C)c1OCC(=O)Nc1cccc(-c2nnc(-c3ccccc3)o2)c1	Mdm2 MdmX PPI 61 | Mdm2-MdmX conf inactive
CC(Sc1nnc(Nc2ccccc2)s1)C(=O)Nc1nc(-c2ccccc2)cs1 (stereo not given)	Mdm2 MdmX PPI 65.5 | Mdm2-MdmX conf 71.5 | FLuc counter 101.1
Cn1c(N2CCN(C(=O)NC34CC5CC(CC(C5)C3)C4)CC2)nc2ccccc21	none
COC(=O)c1c(C)n(-c2ccc(C)cc2)c2ccc(O)cc12	Mdm2 MdmX PPI 53 | Mdm2-MdmX conf 46 | FLuc counter 55
Cc1cccc(CN2C(=O)/C(=C\c3ccc(C(=O)NCCN4CCOCC4)cc3)Sc3ccccc32)c1	Mdm2 MdmX PPI 80 | Mdm2-MdmX conf 61 | FLuc counter 76
C#CCOCCOCCOCCNc1nc(N2CCN(C(=O)CCCCCCCCCCNC(=O)[C@H](CCCCN)n3cc(CCO)nn3)CC2)nc(N2CCN(C(=O)CCCCCCCCCCNC(=O)[C@H](CCCN=C(N)N)n3cc(C[C@@H](C)CC)nn3)CC2)n1	none (no result: aSyn 5UTR inh, KLF5 inh)
FC(F)(F)c1nc2ccccc2n2c(-c3ccc(Cl)cc3)nnc12	Mdm2 MdmX PPI 96, aSyn 5UTR inh 108 | Mdm2-MdmX conf 96 | FLuc counter 41
COc1ccc(N(C(=O)/C=C/c2ccccc2)C2=CC3CCC(C2)N3C)cc1 (stereo not given)	none
COc1ccc(-c2csc(NC(=O)C3CCCCN3S(=O)(=O)c3ccccc3)n2)cc1 (stereo not given)	none
COc1cc(NC(=O)c2cccc(F)c2)ccc1NC(=O)c1cc2ccccc2o1	Mdm2 MdmX PPI 87 | Mdm2-MdmX conf 62 | FLuc counter 86
COc1ccc(/C=C/C(=O)NC(=S)Nc2cc3oc4ccccc4c3cc2OC)cc1	Mdm2 MdmX PPI 90 | Mdm2-MdmX conf inactive
COc1cccc2[nH]c3ccccc3c(=O)c12	none
Cc1ccc(C)c(OCc2cc(C(=O)NC3CCOC(C)(C)C3)no2)c1 (stereo not given)	none
CC(NC(=S)Nc1ccc(OC(F)F)c(Cl)c1)C(C)(C)C (stereo not given)	Mdm2 MdmX PPI 57.8 | Mdm2-MdmX conf inactive
COc1ccc(O)c(C(=O)c2cnc3c(c2)CN(C)C(=O)N3)c1	Mdm2 MdmX PPI 62.6 | Mdm2-MdmX conf 40.5 | FLuc counter 63.3
Cc1ccc(S(=O)(=O)c2ccc(Oc3cccc(C)c3)cc2)cc1	none
COc1ccc(OCC(=O)Nc2cc3oc4ccccc4c3cc2OC)cc1	Mdm2 MdmX PPI 93 | Mdm2-MdmX conf 67 | FLuc counter 89
C/C(=N\NC(=O)C1CCCN(S(=O)(=O)c2ccccc2)C1)c1ccccn1 (stereo not given)	Mdm2 MdmX PPI 70.2, aSyn 5UTR inh 66.7 | Mdm2-MdmX conf 58.9 | FLuc counter inactive
COc1ccccc1Nc1c2ccccc2nc2ccccc12	Mdm2 MdmX PPI 53 | Mdm2-MdmX conf 48 | FLuc counter 69
COc1cc(NC(=O)c2oc3ccccc3c2C)ccc1NC(=O)c1ccco1	Mdm2 MdmX PPI 63 | Mdm2-MdmX conf inactive | FLuc counter 56
COc1ccc(C(=O)NN2CCOCC2)cc1	none
CN(c1ncnc(N)c1[N+](=O)[O-])C1CCCCC1	Mdm2 MdmX PPI 80 | Mdm2-MdmX conf 82 | FLuc counter 51
O=C(NCCC1CC1(Cl)Cl)Nc1ccccc1 (stereo not given)	none
COc1ccc(/C=N/N2C(=O)C3C4C=CC(CC4)C3C2=O)c(OC)c1 (stereo not given)	none
c1ccn2cc(-c3ccc4c(c3)OCCO4)nc2c1	Mdm2 MdmX PPI 50, aSyn 5UTR inh 98 | Mdm2-MdmX conf inactive
Cc1ccc(S(=O)(=O)N2CCN(c3ccccc3)CC2)cc1C(=O)NC1CCCCC1	none
Cn1c(NC(=O)c2ccc(F)cc2)nc2ccccc21	none
COC(=O)[C@]1(Cc2ccccc2)N[C@H](c2ccc(-c3ccccc3)cc2)[C@@H]2C(=O)N(C)C(=O)[C@@H]21	none (no result: KLF5 inh)
Cn1c(Sc2ccc(Cl)cc2)c(C=O)c2ccccc21	Mdm2 MdmX PPI 81 | Mdm2-MdmX conf 77 | FLuc counter 57
COc1cccc(-c2sc3ccc(OC)cc3c2-c2ccc(OCCN(C)C)cc2)c1	Mdm2 MdmX PPI 99 (no result: aSyn 5UTR inh, KLF5 inh) | Mdm2-MdmX conf inactive
Cc1cc(-n2c(C)cc(C(=O)CSc3nc(N)cc(=O)[nH]3)c2C)no1	none
CC1=NN(c2nc(-c3ccc(C)cc3)cs2)C(=O)C1N=Nc1ccccc1O (stereo not given)	Mdm2 MdmX PPI 72, aSyn 5UTR inh 63 | Mdm2-MdmX conf 80 | FLuc counter inactive
Cc1cc(C)cc(-n2ncc3c2CCCC3NC(=O)C2(C(N)=O)CC2)c1 (stereo not given)	none
Cc1ccc(S(=O)(=O)c2nc(-c3ccccc3Br)oc2N(C)C)cc1	none
O=C(/C=C/C(=O)NCc1cccs1)NCc1cccs1	Mdm2 MdmX PPI 62 | Mdm2-MdmX conf inactive
NC(=O)c1ccc(N2CCN(c3ccccc3O)CC2)c([N+](=O)[O-])c1	none
COC(=O)CCCCCCCCCC[N+]1(C)CCCCC1	none
Cn1nc(-c2ccc(NCCO)c([N+](=O)[O-])c2)c2ccccc2c1=O	none
CCN(CC(=O)Nc1ccc(OC)cc1)C(=O)c1cc(-c2cccs2)nn1-c1ccccc1	Mdm2 MdmX PPI 60 (no result: KLF5 inh) | Mdm2-MdmX conf 55 | FLuc counter 90
CCSc1nnc(NC(=O)C2CC(=O)N(Cc3ccccc3)C2)s1 (stereo not given)	none
NS(=O)(=O)c1ccc(N=Nc2c(-c3ccccc3)[nH]n(-c3nc(-c4ccccc4)cs3)c2=O)cc1	Mdm2 MdmX PPI 81 | Mdm2-MdmX conf inactive
O=C(CCCN1C(=O)/C(=C/c2cccs2)SC1=S)Nc1ccccn1	Mdm2 MdmX PPI 56 | Mdm2-MdmX conf 60 | FLuc counter 98
Cc1ccc2c(c1)C(c1ccccc1)N(C(=O)c1ccc3c(c1)OCO3)CC(=O)N2 (stereo not given)	none
COc1ccc(Cl)cc1NC(=O)c1cnc2sccn2c1=O	none
COc1cccc(CNCCc2c[nH]c3ccccc23)c1OCc1ccc(F)cc1	Mdm2 MdmX PPI 68 | Mdm2-MdmX conf inactive
O=C1C2C3CC(C(Br)C3Br)C2C(=O)N1c1nccs1 (stereo not given)	none (no result: KLF5 inh)
CC(C)C(=O)NC(c1cccc([N+](=O)[O-])c1)c1ccc2cccnc2c1O (stereo not given)	Mdm2 MdmX PPI 81, aSyn 5UTR inh 91, KLF5 inh 79, Gli-Sufu block 74 | Mdm2-MdmX conf 90 | FLuc counter 52
COc1cc(-c2onc3ccc(Br)cc23)cc(OC)c1OC	Mdm2 MdmX PPI 50, aSyn 5UTR inh 66 | Mdm2-MdmX conf 52 | FLuc counter 60
CCN1C(=NCCc2ccc(Br)cc2)N[C@@H](c2ccccc2)[C@H](C(=O)OC)[C@H]1C	Mdm2 MdmX PPI 52 (no result: aSyn 5UTR inh, KLF5 inh) | Mdm2-MdmX conf inactive
